Rows were chosen to be rich in hits. Some 0.45% of all compounds tested hit in one or more screens of this group.
SRC2 inh: human SRC2 (NCOA2) inhibition; Q15596; HEK293 GAL4-SRC2 luciferase reporter, luminescence; inhibition, % at 9 µM; actives 0.17% (n = 370,000); AID 651957;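 active means inhibition above the mean inhibition of all tested compounds plus 3 SD, set per campaign, cut at about 52% in these data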;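 further: 0% = DMSO treated cells and 100% = cells given Gossypol at 36 µM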
NCOA1 inh: human NCOA1 inhibition; actives 0.12% (n = 360,000); inhibition, % at 3.6 µM; HEK293 GAL4-SRC1 luciferase reporter, luminescence; AID 588354;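 active means inhibition above the campaign mean plus 3 SD, with each screening campaign given its own cutoff, cut at about 60% in these data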;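 further: 0% = DMSO treated cells and 100% = gossypol at 36 µM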
LRH-1 inv ag: NR5A2 inverse agonism in reporter assay. O00482. HEK293T StAR-luciferase reporter, LRH-1 transfected, 24 h. inhibition, % at 3.6 µM. actives 0.13% (n = 360,000);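 active means inhibition above the mean inhibition of all tested compounds plus 3 SD, cut at about 73% in these data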;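 further: 0% = DMSO wells and 100% = reporter-only cells lacking LRH-1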
Target sequence (O00482 whole entry, looked up): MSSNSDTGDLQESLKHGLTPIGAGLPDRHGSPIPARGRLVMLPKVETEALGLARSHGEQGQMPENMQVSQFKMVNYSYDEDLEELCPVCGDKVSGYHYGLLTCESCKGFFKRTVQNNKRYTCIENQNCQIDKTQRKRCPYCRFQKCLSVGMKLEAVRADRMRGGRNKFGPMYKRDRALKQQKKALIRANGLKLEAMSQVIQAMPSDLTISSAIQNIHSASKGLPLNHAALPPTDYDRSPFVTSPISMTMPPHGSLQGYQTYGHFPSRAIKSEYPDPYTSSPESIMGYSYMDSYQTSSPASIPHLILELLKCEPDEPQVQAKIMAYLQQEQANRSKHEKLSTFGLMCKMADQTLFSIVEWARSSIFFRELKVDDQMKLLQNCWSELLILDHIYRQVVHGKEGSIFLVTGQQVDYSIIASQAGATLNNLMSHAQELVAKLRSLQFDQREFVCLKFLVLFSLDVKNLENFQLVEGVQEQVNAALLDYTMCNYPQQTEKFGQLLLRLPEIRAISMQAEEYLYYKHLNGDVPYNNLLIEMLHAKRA
LGR2 antag: blocks bursicon-induced cAMP signaling via Drosophila LGR2; HEK293 LGR2, CRE-luciferase, bursicon-stimulated, 4 h; inhibition, % at 9.99 µM; actives 0.35% (n = 380,000); AID 720647;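 active means drop in luminescence signal, shown as inhibition above about 50% in the replicate tests, limit read from the data, passing the limit was not always enough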;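 further: agonist challenge used bursicon conditioned medium at about half maximal strength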
NCOA3 inh: inhibitors of human steroid receptor coactivator 3 (SRC3) | Q9Y6Q9 | HEK293 GAL4-SRC3 luciferase reporter, luminescence | inhibition, % at 3.6 µM | actives 0.17% (n = 360,000);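 active means inhibition above a per-campaign cutoff, the mean of all compounds plus 3 SD, cut at about 60% in these data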;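 further: 0% = DMSO-treated cells and 100% = gossypol-treated cells at 36 µM; higher means less SRC3-driven luciferase light from the GAL4 reporter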
Active calls of the source: *; i = inactive; · = not tested or not shown.

SMILES	SRC2 inh	NCOA1 inh	LRH-1 inv ag	LGR2 antag	NCOA3 inh
CCCC(=O)NC(c1ccc(C(C)C)cc1)c1ccc2cccnc2c1O (stereo unspecified)	32.2	-9.2	35.3	22.5	54.2
C=CC(=O)N1C/C(=C/c2ccc(F)cc2)C(=O)/C(=C\c2ccc(F)cc2)C1	96.0*	i	60.2	100.9*	-200.9
O=C(C1=NN[C@@H]2C(=O)N(c3cccc(C(F)(F)F)c3)C(=O)[C@H]12)c1ccc2ccccc2n1	59.3*	-3.8	1.7	2.3	4.0
C=CC(=O)Nc1ccc(Nc2nc(NC3CCC(N(C)C)CC3)nc3c2ncn3C(C)C)cc1 (stereo unspecified)	·	86.3*	97.0*	·	83.9*
Cn1cccc1/C=C1\CCc2ccccc2C1=O	-16.6	-78.7	-103.9	59.5*	-44.9
COCCn1c(C)cc(C(=O)COC(=O)c2cc3c(s2)CCC3)c1C	-14.0	8.7	5.9	·	-16.5
CC1CCCCN1CCCNC(=O)c1ccc2c(c1)NC(=O)CN2C (stereo unspecified)	-18.5	-7.4	26.7	0.3	-1.5
COc1ccc(-n2c(C)c(C(C)=O)c3cc(OC(C)=O)ccc32)cc1	32.3	62.1*	30.5	24.7	59.0
C(=N\Nc1ccc2ccccc2n1)/c1ccc2c(c1)OCCO2	52.0	60.0	42.8	87.6*	57.2
O=C(NCCN1CCOCC1)c1ccc(Cl)c(Cl)c1	5.2	1.3	-3.9	3.7	-14.6
COc1ccc(C(=O)NCCNc2nc3cc(C)cc(C)c3cc2C#N)c(OC)c1	76.6*	·	29.9	15.3	·
CCc1ccc(NC(=O)c2nc(S(=O)(=O)Cc3ccccc3)ncc2Cl)cc1	30.9	-88.2	13.0	3.3	-35.5
CCC(CC)NC(=O)Nc1cccc(C)c1C	9.9	5.6	1.5	12.5	16.8
CC(=O)N(C)C[C@@H]1Oc2cc(C3=CCCCC3)ccc2S(=O)(=O)N([C@H](C)CO)C[C@H]1C	·	·	·	9.7	·
COc1ccc(/C=C2/SC(=S)N(CCCC(=O)Nc3ccccc3C(=O)O)C2=O)cc1	66.3*	36.3	23.4	-2.5	35.2
O=C(OCC12CC3CC(CC(C3)C1)C2)c1ccc(NCc2cc(O)ccc2O)cc1	84.6*	18.3	65.1	6.1	72.7*
COc1ccc(CN(C)C[C@H]2Oc3ccc(NC(=O)Nc4c(C)noc4C)cc3CC(=O)N([C@H](C)CO)C[C@@H]2C)cc1	·	·	·	-20.1	·
C[C@@H]1CN([C@H](C)CO)C(=O)c2cc(C#CC3CC3)cnc2O[C@@H]1CN(C)C(=O)c1ccncc1	·	·	·	10.6	·
COCCn1c(C)cc(C(=O)COC(=O)c2cccc(O)c2)c1C	51.8	54.4	-19.2	84.8*	60.2
CC1=CC(C)(C)Nc2ccc(OC(=O)c3ccco3)cc21	54.6*	10.0	20.9	-21.8	-1.6
NS(=O)(=O)c1ccc(Oc2ccc(S(N)(=O)=O)cc2)cc1	7.5	2.9	-5.6	4.3	-7.9
CCC(=O)NC(c1ccc(Cl)cc1Cl)c1ccc2cccnc2c1O (stereo unspecified)	16.0	26.6	65.3	-4.8	56.2
O=C1CN2C(=Nc3ccc(Br)cc3C2c2ccccc2)CCN1 (stereo unspecified)	19.2	6.0	8.9	·	25.6
COc1ccc(C(=O)CC(Sc2ccccc2N)c2ccc(OC)cc2)cc1 (stereo unspecified)	-29.2	-53.0	-66.6	67.6*	-57.5
COc1cc([C@@H]2c3cc4c(cc3[C@H](O)[C@H]3COC(=O)[C@H]23)OCO4)cc(OC)c1OC	14.3	-7.4	31.6	-57.7	27.0
SMILES	SRC2 inh	NCOA1 inh	LRH-1 inv ag	LGR2 antag	NCOA3 inh
Cc1ccnc(NC(=O)c2ccc(C(=O)c3ccccc3)cc2)c1	-18.1	-81.1	-106.9	54.9*	-116.6
C[C@H](CO)N1C[C@H](C)[C@@H](CN(C)C(=O)C2CC2)Oc2ncc(C#CC3(O)CCCC3)cc2C1=O	·	·	·	3.2	·
Cc1ccc(C(=O)C2CCNCC2)cc1	-2.2	2.9	1.9	·	-30.7
COc1cc(/C=C2\COC/C(=C\c3cc(OC)c(OC)c(OC)c3)C2=O)cc(OC)c1OC	75.3*	-187.1	-11.9	·	3.4
COc1ccc(-c2cc3ccc(OC)cc3cn2)cc1	-41.9	-90.9	-173.8	67.5*	-99.8
Cc1cccc(N(Cc2ccccc2)C(=O)CCl)c1	60.0*	2.2	33.0	23.7	26.2
Oc1ccc(C2C=C(c3ccc(F)cc3)Nc3ncnn32)cc1 (stereo unspecified)	20.0	66.0*	0.3	-3.5	10.8
CNC[C@@H]1OCCCC[C@H](C)Oc2ccc(NC(=O)Nc3ccccc3)cc2C(=O)N([C@@H](C)CO)C[C@@H]1C	·	·	·	2.1	·
COc1nc(Nc2nc3ccccc3c(=O)[nH]2)nc2ccc(C)cc12	-34.7	-0.8	5.6	52.4*	8.5
O=C(NCCOc1ccccc1)c1ccccc1Cl	-48.9	-79.6	-94.2	-15.6	-85.9
Cc1ccc(CC#N)c(-c2c(CC#N)ccc(C)c2C)c1C	12.7	8.2	-17.7	6.6	-0.5
COc1cccc2c1C1COC3C4CC(C(=O)O)C(C(C2)N13)N4C (stereo unspecified)	21.8	21.4	87.5*	1.1	5.1
c1ccc2c(c1)ccc1ccccc12	8.1	-12.0	-9.8	1.4	-8.4
CC1=CC(C)(C)Nc2ccc(OC(=O)C(C)N3C(=O)c4ccccc4C3=O)cc21 (stereo unspecified)	63.1*	-8.3	11.6	·	6.1
O=C(CN1C(=O)c2ccccc2S1(=O)=O)c1ccc2c(c1)OCCO2	88.8*	81.9*	62.4	103.2*	85.4*
COc1ccc(S(=O)(=O)N(C)C[C@@H]2Oc3ccc(NC(=O)Nc4ccc5c(c4)OCO5)cc3C(=O)N([C@H](C)CO)C[C@@H]2C)cc1	·	·	·	23.1	·
Cc1noc(C)c1NC(=O)Nc1cccc2c1O[C@H](CN(C)Cc1ccc(C(=O)Nc3ccccc3N)cc1)[C@@H](C)CN([C@@H](C)CO)C2=O	·	·	·	-30.5	·
CC(=O)OC1CCC2(C)C(CCC3C4CC=C(C(C)=O)C4(C)OC(=O)CC32)C1 (stereo unspecified)	59.2*	5.2	-30.3	106.6*	-20.9
CN(c1ccccc1)S(=O)(=O)c1ccc(NC(=O)c2nc(S(C)(=O)=O)ncc2Cl)cc1	56.4*	-25.7	-1.6	9.8	-20.1
CCCN(C)C[C@H]1Oc2cc(C3=CCCC3)ccc2S(=O)(=O)N([C@H](C)CO)C[C@@H]1C	·	·	·	4.8	·
COc1ccc2c3c(n(C)c2c1)[C@@H](CO)N(C(=O)c1ccncc1)CC31CCN(S(C)(=O)=O)CC1	·	·	·	-0.2	·
CCn1nc([N+](=O)[O-])c(C(C#N)c2nc3cc(C(F)(F)F)ccc3s2)c(Cl)c1=O (stereo unspecified)	-10.8	-45.3	14.1	6.0	61.7*
COc1ccccc1C(=O)NCCNc1nc2cc(C)cc(C)c2cc1C#N	-5.0	-7.1	-4.0	3.9	-1.0
CC(C)(C)c1ccc(-c2noc(CCC(=O)NCC3CCCO3)n2)cc1 (stereo unspecified)	58.6*	22.4	40.3	6.5	19.9
C[C@H](CO)N1C[C@H](C)[C@H](CN(C)S(=O)(=O)c2ccc(F)cc2)Oc2c(NC(=O)CCCCCC(=O)Nc3ccccc3N)cccc2C1=O	·	·	·	2.5	·

Compound activity from PubChem.
